Test results reported in PubChem BioAssay (Tox21).
Inconclusive results are not listed. Active and inactive are the calls of the source. Calls follow the shape of the dose curve; as a rule, active = well fitted cell-killing curve with a large enough effect in the repeat runs; inconclusive = weak or mixed curves, or effect the other way; inactive = no such curve, though single readings can be large or run the other way.

test: qHTS assay to identify small molecule antagonists of the retinoid-related orphan receptor gamma (ROR-gamma) signaling pathway - cell viability counter screen (AID 1159520); settings: Tet-on RORgamma CHO cells viability, ATP luminescence, 16 h; series mostly up to 92.4 µM; activity, negative = cytotoxicity: at the top concentration; also: nearly all actives have a fitted effect of over 50% in size
In short: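 Cytotoxicity was read from cellular ATP (CellTiter-Glo luminescence) after 16 hr at 37 C with 1 uM doxycycline induction. The inducer was added 2 hr after compound transfer to Tet-on ROR gamma CHO cells.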
% is scaled to controls: 0 for no effect and ±100 for the full control effect; potency is read from the fitted curve at half-maximal effect.

SMILES	activity, negative = cytotoxicity	Potency
C=C(C)CCO	2.9% (inactive)	
Nc1ccc(Cl)c([N+](=O)[O-])c1	-11.5% (inactive)	
c1ccc2c(c1)-c1ccc3ccc4cccc5cc-2c1c3c45	-0.0547% [at 42.5 µM] (inactive)	
CC1(C)[C@H](C(=O)OCc2cccc(Oc3ccccc3)c2)[C@@H]1C=C(Cl)Cl	5.45% (inactive)	
CC(C)=NNC(N)=S	2.82% (inactive)	
CCOC(=O)[C@H](C)O	1.72% (inactive)	
C=C1CC[C@H]2O[C@]2(C)CC[C@@H]2[C@@H]1CC2(C)C	-5.73% (inactive)	
O=C1OC2(c3ccccc31)c1ccc(O)c(Br)c1Oc1c2ccc(O)c1Br	-7.19% (inactive)	
C1CCSC1	0.704% (inactive)	
C1=CCCC1	-4.02% (inactive)	
O=C(c1ccccc1)c1ccc(Cl)cc1	-5.62% (inactive)	
C/C=C/C(=O)OCC(C)C	7.51% (inactive)	
Nc1cc([N+](=O)[O-])ccc1Cl	-5.79% (inactive)	
COc1ccc(OC)c(N=Nc2c(O)ccc3ccccc23)c1		30.6 µM (active)
CCC(O)CO (centres undefined)	5.43% (inactive)	
Cc1ccc(C2OC[C@@H]3OC(c4ccc(C)cc4)O[C@H]([C@H](O)CO)[C@@H]3O2)cc1 (some centres undefined)	-0.0287% (inactive)	
COCCC(=O)OC	0.228% (inactive)	

SMILES	activity, negative = cytotoxicity	Potency
Nc1cc([N+](=O)[O-])cc(Cl)c1O	-11.9% (inactive)	
CCN(CCC#N)c1ccc(N=Nc2ccc([N+](=O)[O-])cc2)cc1	-13% (inactive)	
O=[N+]([O-])c1ccc(CO)cc1	-10.8% (inactive)	
C=Cc1ccncc1	8.14% (inactive)	
COC(=O)c1ccc([N+](=O)[O-])cc1	-6.99% (inactive)	
CCOC(=O)OC(=O)OCC	2.84% (inactive)	
Cc1ccc2n[nH]nc2c1	3.27% (inactive)	
Nc1cccnc1N	5.39% (inactive)	
O=C1OCc2ccccc21	-0.31% (inactive)	
CC(CC(C)(C)C)CC(C)(C)CC(C)(C)C (centres undefined)	5.37% [at 42.5 µM] (inactive)	
Cc1ccc(N=Nc2c(O)ccc3ccccc23)c(C)c1	-8.68% [at 42.5 µM] (inactive)	
COc1cc2ncnc(Nc3cccc(Cl)c3)c2cc1OC	-2.63% [at 19 µM] (inactive)	
Clc1ccc2c(Cl)ccnc2c1	-2.04% (inactive)	
Cc1cccc(C)c1C	2.38% (inactive)	
Oc1ccc2c(c1)CCC2	-1.69% (inactive)	
Cc1c[nH]c(=O)[nH]c1=O	5.19% (inactive)	
NC(=O)c1ccccc1Cl	-4.23% (inactive)	
